From PubChem BioAssay (NCI)
About 83,000 compounds went through this panel and 20% of them were active in at least one assay; those are over-represented in the sample as a whole.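 48-hour exposure, single concentration, 96-well plates; percent growth endpoint where 0 means no net growth. Active: below 10.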 Unmarked numbers belong to inactive results. The source made the active and inactive calls.

Legend:
Test in all cases: NCI-60 one-dose screen, 48 h (100 = growth as untreated, 0 = no growth, -100 = all killed)
Settings in all cases: 10 µM unless noted
HCT-15 colon = system: HCT-15 colon
HT29 colon = system: HT29 colon
SNB-75 CNS = system: SNB-75 CNS
SNB-19 CNS = system: SNB-19 CNS
U251 CNS = system: U251 CNS
PC-3 prostate = system: PC-3 prostate
SK-MEL-5 melanoma = system: SK-MEL-5 melanoma
UACC-62 melanoma = system: UACC-62 melanoma
LOX IMVI melanoma = system: LOX IMVI melanoma
SK-MEL-28 melanoma = system: SK-MEL-28 melanoma
SK-MEL-2 melanoma = system: SK-MEL-2 melanoma
EKVX NSCLC = system: EKVX NSCLC
SN12C renal = system: SN12C renal
UO-31 renal = system: UO-31 renal
TK-10 renal = system: TK-10 renal
ACHN renal = system: ACHN renal
CAKI-1 renal = system: CAKI-1 renal
A498 renal = system: A498 renal
CCRF-CEM leukemia = system: CCRF-CEM leukemia
MOLT-4 leukemia = system: MOLT-4 leukemia

Structure (SMILES)	growth (HCT-15 colon) [%]	growth (HT29 colon)	growth (SNB-75 CNS)	growth (SNB-19 CNS) [%]	growth (U251 CNS) [%]	growth (PC-3 prostate)	growth (SK-MEL-5 melanoma)	growth (UACC-62 melanoma)	growth (LOX IMVI melanoma)	growth (SK-MEL-28 melanoma) [%]	growth (SK-MEL-2 melanoma)	growth (EKVX NSCLC)	growth (SN12C renal)	growth (UO-31 renal) [%]	growth (TK-10 renal)	growth (ACHN renal) [%]	growth (CAKI-1 renal) [%]	growth (A498 renal)	growth (CCRF-CEM leukemia)	growth (MOLT-4 leukemia)
COc1ccccc1-[n+]1cc(-c2ccc(-c3ccccc3)cc2)n2c1CCCCC2	66	1.07% (active)	16%	11.7	10.6	1.3% (active)	-78.8% (active)	2.5% (active)	11.3%	27.8	-27% (active)	9.1% (active)	0.949% (active)	74.7	7.69% (active)	32.5	72.6	9.77% (active)	17.2%	9.4% (active)
O=C(CC(=O)c1cccc(Cl)c1)c1cccc(Cl)c1	25.9	34.7%	75.3%	31.3	16.7	33.3%	36.8%	27.2%	33.2%	56	60.4%	20.5%	23.2%	42.7	46.6%	31.2	23.4	79.2%	11.4%	21.7%
COc1ccc(-c2cnnn2-c2nonc2-n2cccc2)cc1	21.4	8.25% (active)	-15.9% (active)	37.6	22.1	28.8%	31.9%	24.1%	34.1%	18.4	54.6%	55.6%	43.9%	44.2	63.7%	48.2	45.5	-4.22% (active)	14.1%	5.61% (active)
Cc1ccsc1C(=O)CC(=O)C(F)(F)C(F)(F)C(F)(F)F	111	111%	92.3%	111	103	91.2%	109%	96.7%	97.8%	103	115%	93%	96.7%	86.5	126%	102	92	116%	95.7%	110%
COc1ccc2nc3ccccc3c(NCc3ccc(C)cc3)c2c1	11.4	1.23% (active)	46.6%	29.2	15.3	11.4%	34.4%	55.7%	-6.01% (active)	66.4	70%	35.2%	23.6%	13.4	47%	16.3	26.2	-1.58% (active)	7.09% (active)	0.305% (active)
CCN(CC)c1ccc2c(cc1=O)[C@@H](NC(C)=O)CCc1cc(OC)c(OC)c(OC)c1-2	30	-26.4% (active)	22.1%	40.8	11.8	31.7%	7.17% (active)	19.4%	25.1%	62.3	4.73% (active)	44.6%	32.9%	58.3	30.8%	30.3	64.3	-15.9% (active)	9.47% (active)	2.09% (active)
C=C1C(=O)O[C@H]2[C@H]1CC/C(COC(=O)NCc1ccc(Cn3c(=O)sn(CCCl)c3=O)cc1)=C\CC[C@@]1(C)O[C@@H]21	27.6	15.1%	85.5%	99	78.7	78.7%	81.7%	69.5%	60.8%	64.3	68.8%	83.6%	82.6%	79.3	11.4%	70.3	48.3	98.4%	-3.67% (active)	-18.8% (active)
CC1=C(O)C(=O)CC1	108	101%	97.9%	101	100	80.9%	99.5%	110%	99.7%	100	118%	96.2%	97%	94	111%	111	90.9	83.7%	115%	108%
Cc1ccc(C)c2c1SC1=NNC(Oc3ccc(Cl)cc3)=C(C#N)C(=N)N12	104	103%	92.2%	110	98.4	85%	93.5%	97.1%	99.7%	107	132%	100%	117%	85.3	125%	90.6	87.4	87.1%	96.8%	85.2%
C[C@@H]1N=C(c2ccc3ccccc3c2)Nc2nc3ccccn3c2C1=O	33.8	5.93% (active)	37.1%	53.3	32.5	52%	35.3%	48.8%	48.5%	59.9	36.3%	75.6%	60.1%	55.6	64.4%	55.4	38.5	47.3%	52.9%	34.5%
CC(C)(C)[Si](C)(C)OC1[C@@H](CNC(N)=O)O[C@@H](n2cnc3c(NC(=O)Nc4ccccc4)ncnc32)[C@H]1O[Si](C)(C)C(C)(C)C (stereo not given in full)	48.3	-7.1% (active)	73.9%	88.4	62.2	17%	76.9%	83.3%	32.3%	92.7	80.9%	59.7%	-33.7% (active)	40.9	84.5%	40.2	92.2	81%	47.9%	23.5%
O=C(CSc1nc2c(n1Nc1ccccc1)-c1ccccc1SC2)Nc1nccs1	87.5	102%	69.7%	99.4	93.8	78.8%	101%	83.3%	97.1%	112	102%	89.3%	95.3%	63.1	120%	95.2	73.7	77%	84.5%	82.5%
CCOC(=O)N1C2CCC(C2)N1C(=O)OCC	106	107%	71.6%	100	99.1	105%	104%	98.2%	99.7%	97.4	99%	113%	105%	95.6	94.7%	106	106	115%	100%	93%
